RTF Ca sens act – cardiac RTF calcium sensitization. IANBD-labeled TnC RTF fluorescence at EC20 calcium; 0% EC20 calcium, 100% full calcium. activation, % at 7.2 µM. 340,000 tested, 0.24% active. P19429+P45379;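 active means activation above the mean over all tested compounds plus 3 SD, cut at about 30% in these data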;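 further: rise in fluorescence read as greater calcium sensitivity of cardiac thin filaments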
CRFR2-BP antag – antagonists of CRF-binding protein/CRF-R2 receptor complex | HEK293 CRF-R2/CRF-BP, CRF-induced calcium fluorescence | AID 588475 | inhibition, % at 11.8 µM | 350,000 tested, 0.59% active;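 active means inhibition of the ligand-induced calcium signal above about 50% at the single tested concentration, limit read from the data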
RTF Ca sens inh – cardiac RTF calcium desensitization; 340,000 tested, 0.12% active; IANBD-labeled cardiac RTF, Ca2+ fluorescence; inhibition, % at 7.15 µM;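 active means inhibition above the mean inhibition of all tested compounds plus 3 SD, cut at about 17% in these data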;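 further: assay run at fixed EC70 calcium of 1.6 mM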
CRFR2-BP ag – CRF-BP/CRF-R2 complex agonism | HEK293 CRF-R2/CRF-BP, calcium dye fluorescence (FLIPR); percent of saturating CRF peptide response | activation, % at 13.2 µM | 350,000 tested, 0.46% active | AID 588473;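 active means activation of at least 50%, plus an integration ratio under a set limit after plate pattern correction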
Of the large screens only hits and unclear results are named; the others gave an inactive call. An excerpt weighted towards active compounds, which were near 1.3% of everything screened.

COC(=O)C(C)Oc1ccc(-c2nccc(-c3ccccn3)n2)cc1 (stereo not given)	none
CCN1CCc2c(sc(NC(=O)c3ccc(S(=O)(=O)N4CCCC4)cc3)c2C(=O)NC)C1	none
O=C(O)c1cccc(NC2=C(Cl)C(=O)c3ccccc3C2=O)c1	none
CCN1CCN(Cc2c(O)ccc3c2O/C(=C\c2ccc(C)cc2)C3=O)CC1	CRFR2-BP ag 53.9
CN(C)c1ccc(NC(=O)COC(=O)Cn2nnc3ccccc32)cc1	CRFR2-BP antag 93.2
COc1ccc(S(=O)(=O)N2CCCC(C(=O)NCc3ccccc3)C2)cc1 (stereo not given)	none
Cc1cc(C=C2C(=O)c3ccccc3C2=O)c(C)n1-c1ccccc1	RTF Ca sens act 45
COc1ccc(CCNC(=O)C(=O)NCC2OCCN2S(=O)(=O)c2ccc(OC)cc2)cc1 (stereo not given)	CRFR2-BP antag 63.8
C/C(=N\NC(=O)c1cc2c(s1)CCC(C)C2)c1ccc[nH]1 (stereo not given)	RTF Ca sens act 36.9
Cn1c(-c2ccccc2)cnc1SCC(=O)N1CCCc2ccccc21	none
Cc1ccc(CCNC(=O)C2CCC(=O)N2C(C)C)cc1 (stereo not given)	none
CC(C)CN(CC(C)C)C(=O)CCCC(=O)N(CC(C)C)CC(C)C	CRFR2-BP antag 52.5
O=c1c(/C=C(\O)c2ccccc2)nc2ccccc2n1-c1ccccc1	CRFR2-BP ag 156
CC1=Nc2ccccc2/C1=C\c1nc(-c2ccccc2)oc1O	none
O=C(NCc1ccc(F)cc1)c1cccc2c1C(=O)c1ccc(N3CCOCC3)cc1S2(=O)=O	none
Cc1ccc(C(=O)COC(=O)c2cc(=O)[nH]c3ccccc23)cc1C	none
NS(=O)(=O)c1ccc(N/N=C/c2ccc(C(=O)O)cc2)c([N+](=O)[O-])c1	none
COc1ccc(/C=C2\SC(=S)N(CC(=O)NCCO)C2=O)cc1	CRFR2-BP antag 59.8
O=C1NC(=S)S/C1=C\c1cc(Cl)ccc1Cl	CRFR2-BP antag 70
CC1CCN(c2ccc3c(c2)S(=O)(=O)c2cccc(C(=O)NCc4ccc(F)cc4)c2C3=O)CC1	RTF Ca sens act 105, CRFR2-BP ag 85
CSc1ccc(-c2cc(=O)c3ccccc3o2)cc1	none
O=c1[nH][nH]c(=O)c(Cl)c1Cl	none
COc1ccccc1C1C(C(=O)c2sc(C)nc2C)=C(O)C(=O)N1CCN1CCOCC1 (stereo not given)	CRFR2-BP antag 94
O=C(/C=C/c1ccc(N2CCC(c3ccccc3)=N2)cc1)c1ccccc1	CRFR2-BP ag 311 (no result: RTF Ca sens act, RTF Ca sens inh)
CN(C)c1ccc(C2CC(=O)C=C(Nc3ccccc3N)C2)cc1 (stereo not given)	none (no result: RTF Ca sens act, RTF Ca sens inh)
COc1cc(CNc2ccccc2SC)ccc1O	CRFR2-BP antag 55
Cc1nn(CCCC(=O)Nc2cc(Oc3ccc(F)cc3)cc([N+](=O)[O-])c2)c(C)c1[N+](=O)[O-]	none
COc1ccc(Cc2nc(-c3ccc(Cl)cc3)no2)cc1	CRFR2-BP antag 50
N#C/C(=N\Nc1cccc(Cl)c1)C(=O)c1ccccc1	CRFR2-BP ag 58
O=C1/C(=N\S(=O)(=O)c2cccs2)C([n+]2cccc(Cc3ccccc3)c2)=C([O-])c2ccccc21	CRFR2-BP ag 62 (no result: RTF Ca sens act, RTF Ca sens inh)
Cc1cc(C)cc(NC(=O)Nc2ccccc2N2CCCCC2)c1	none
Cc1ccc(C(=O)N/C(=C\c2cn(C)c3ccccc23)C(=O)NCCCN2CCOCC2)cc1	CRFR2-BP antag 100.7
COc1ccc(NC(=O)CN(C)C(=O)C2(c3ccccc3)CCCC2)cc1	none
Cc1nc(N)sc1-c1csc(Nc2ccccc2)n1	CRFR2-BP antag 79
Cc1ccc([C@H]2C(C(=O)O)=CC[C@@H](c3ccc(C)cc3)N2S(=O)(=O)c2ccc(C)cc2)cc1	CRFR2-BP antag 94
Cc1ccc(CCNC(=O)C2CCC(=O)N2C2CCCC2)cc1 (stereo not given)	CRFR2-BP antag 62.5
CCOC(=O)/C(=C\c1ccc(N2CCC(c3ccccc3)=N2)cc1)C(C)=O	RTF Ca sens act 72, CRFR2-BP ag 99
Cn1nccc1C(=O)Nc1sc2c(c1C(N)=O)CCCC2	none
O=C(Nc1nnc(-c2ccccc2)o1)c1ccc(Cl)cc1	CRFR2-BP antag 72.8, CRFR2-BP ag 54.3
COc1ccc2oc(C(=O)NCCC(C)C)c(C)c2c1	CRFR2-BP antag 79
COc1ccc(N(C(=O)c2ccco2)C(C(=O)NC2CCCC2)c2ccc(N3CCOCC3)cc2)c(OC)c1 (stereo not given)	CRFR2-BP antag 53
CC1CCN(c2ccc3c(c2)S(=O)(=O)c2cccc(C(=O)NC4CCCCC4)c2C3=O)CC1	RTF Ca sens act 33
CCOC(=O)c1sc(NC(=O)c2cccc(S(=O)(=O)N3CCN(C)CC3)c2)cc1C	CRFR2-BP antag 67
O=C(NC1CCCCC1)c1cccc2c1C(=O)c1ccc(N3CCCC3)cc1S2(=O)=O	none
CCCC(C(=O)NC1CCCC1)N(C(=O)c1snc(C(N)=O)c1N)c1ccc(F)cc1 (stereo not given)	none
COc1ccc(Cc2nc(-c3ccc(Br)cc3)no2)cc1	none
CCOc1ccc(S(=O)(=O)N2CCCC(C(=O)NCc3ccncc3)C2)cc1 (stereo not given)	none
CCOC(=O)/C(=C\C=C1/Sc2ccccc2N1CC)C(C)=O	RTF Ca sens act 245, CRFR2-BP ag 313
C=CCC[C@@H](Cc1ccc(F)cc1)C(=O)OC[C@H](Cc1c[nH]c2ccccc12)NC(=O)[C@@H](CC=C)CC(=O)NCCO	CRFR2-BP ag 58
CCCNC(=S)N1CC2(C)CN(C(=O)C(=O)OCC)CC(C)(C1)C2=O	none
COc1ccc([C@@H]2CC=C(C(=O)O)[C@H](c3ccc(Cl)cc3)N2S(=O)(=O)c2ccc(C)cc2)cc1OC	none
Cc1ccnc(NC(=O)C2CCN(S(=O)(=O)c3ccc4ccccc4c3)CC2)c1	none
CCc1ccc(O)c(N=Cc2ccccc2O)c1	none
O=C(NNC(=O)c1oc2ccccc2c1-n1cccc1)c1ccco1	CRFR2-BP antag 96.5
Cc1ccc(S(=O)(=O)N2[C@@H](c3ccc(Cl)cc3)C(C(=O)O)=CC[C@H]2c2ccc(C(C)C)cc2)cc1	none
Cc1ccc(CN2CCN(/N=C/c3ccc(C(=O)O)cc3)CC2)cc1	none
COc1ccc(N2CCN(C(=O)c3csc4ccccc34)CC2)cc1	CRFR2-BP antag 119.3
COc1cc(C(=O)NNC(=S)NC(=O)c2ccccc2C)cc(OC)c1OC	none
CC1CCCCC1NC(=O)COC(=O)c1c2c(nc3ccccc13)/C(=C/c1ccco1)CC2 (stereo not given)	none
CC[C@@H](C(=O)[C@@H](C)[C@@H](O)[C@H](C)CCc1ccc(C)c(O)c1C(=O)O)[C@H]1O[C@](CC)([C@H]2CC[C@](O)(CC)[C@H](C)O2)C[C@@H]1C	CRFR2-BP ag 118.4
O=C(c1ccccc1)N1CCC(=O)N(C(CO)Cc2ccccc2)CC1 (stereo not given)	none
O=C(c1cc2ccccn2n1)N1CCN(c2cccc(C(F)(F)F)c2)CC1	none
Cc1ccc(C(C)C)c(OCC(=O)NCC(c2cccs2)N2CCOCC2)c1 (stereo not given)	none
CCCC(C(=O)Nc1cccc(S(=O)(=O)N2CCCC2)c1)c1ccccc1 (stereo not given)	none
COc1ccc(S(=O)(=O)NNC(=O)c2csc(-n3nc(C)cc3C(F)(F)F)n2)cc1	CRFR2-BP antag 61
O=C(NC(=S)N1CCN(C/C=C/c2ccccc2)CC1)c1ccc(Cl)nc1	none
CC1CCCCN1C(C(=O)O)c1ccccc1 (stereo not given)	CRFR2-BP antag 64.9
